# Out of some 68,000 compounds screened, about 2,700 (4%) showed an effect of 50% or more. For the sample, strong results were picked, then their nearest neighbours and some compounds at random.
# Test system: Plasmodium berghei
# Test: Screen against P. berghei liver stage (PbLuc), transformed with Luciferase, at 2uM
# Type: functional, HepG2
# Settings: tested at 2 uM
row,SMILES,INHIBITION
1,CC(=O)N(Cc1noc(C)n1)C1CCN(Cc2ccccc2C#N)C1 (stereo unspecified),-21.31%
2,N#CCSCCCN1CCC(C(=O)N2CCCCCC2)CC1,-28.22%
3,O=C(c1cnccn1)N1CCCC(Cc2cncc3ccccc23)C1 (stereo unspecified),99.92%
4,CN(C)CC1CN(Cc2coc(-c3ccc(Cl)cc3)n2)CCO1 (stereo unspecified),35.23%
5,O=C(C1CCCN(C2CCOCC2)C1)N1CCc2ncccc2C1 (stereo unspecified),34.71%
6,Cc1cnc(N2Cc3cnn(Cc4ccc(F)cc4)c3C2)nc1N(C)C,41.78%
7,CC(=O)N(Cc1noc(C)n1)C1CCN(Cc2ccncc2Cl)C1 (stereo unspecified),53.72%
8,CCS(=O)(=O)NCC(Cc1cccc(F)c1)N1CCNC1=O (stereo unspecified),-35.92%
9,COc1ccc(Br)c(C(=O)NCC2CC2)c1,9.21%
10,CCN1CC(CN(C)c2cc(C)nc(N)n2)Oc2ccccc21 (stereo unspecified),-10.39%
11,CCOc1ccccc1NC(C)C(=O)N(C)Cc1cccc(F)c1 (stereo unspecified),4.8%
12,CC(C)(C)c1csc(CNC(=O)C2NCCc3[nH]cnc32)n1 (stereo unspecified),12.08%
13,Fc1ccc(CN2CCc3ncnc(C4CC4)c3CC2)cc1,-12.06%
14,OC(COCc1cccs1)CSc1nnc2ccccn12 (stereo unspecified),45.82%
15,Cc1ccsc1C(=O)N(C)Cc1ccncc1,-32.02%
16,c1csc(CNCC2COCc3c(-c4ccoc4)nnn3C2)n1 (stereo unspecified),-45.9%
17,CCc1nc2n(n1)CC(Nc1ccnc(-c3ccccc3)n1)CC2 (stereo unspecified),-1.33%
18,O=C(O)C1CCCN(C(=O)CCn2ccc3c(Cl)cccc32)C1 (stereo unspecified),-23.9%
19,Cc1noc(CN(C)CC(c2cccs2)N2CCOCC2)n1 (stereo unspecified),28.88%
20,O=C(c1ncccn1)N1CCC2(CC1)COC(COc1ccccn1)C2 (stereo unspecified),17.35%
21,Cc1nc(C2CCCN2CCCS(=O)(=O)N(C)C)no1 (stereo unspecified),9.36%
22,CCN(CC)CCn1ccnc1-c1cccc(C#N)c1,15.2%
23,Cc1ccc([C@]2(O)CC[C@H]3CN(Cc4cccnc4)C[C@H]32)nc1,12.16%
24,CCN(C)C(=O)c1cc(-c2cn(C(C)C)cn2)n2ccccc12,73.98%

row,SMILES,INHIBITION
1,CCn1cc(-c2cc(C(F)F)n3nc(CCC(=O)O)nc3n2)cn1,61.61%
2,CCc1ccc2c(C3CN(S(C)(=O)=O)C3)ncn2c1,28.81%
3,Cn1ccnc1CN(CCO)C(=O)c1cnc2ccccc2c1,29.71%
4,CCCc1nn(C2CCN(C(C)C)C2=O)c(=O)o1 (stereo unspecified),-78.95%
5,OC1(CNC2CCN(c3ccccn3)CC2)CCc2ccccc21 (stereo unspecified),29.13%
6,CC(=O)NCC1CCC2(CCN(c3ncc(C(C)=O)c(C)n3)CC2)O1 (stereo unspecified),11.37%
7,C[C@H](C(=O)N1Cc2ccccc2CC2(CCCN2C)C1)c1ccccc1 (stereo partly specified),29.56%
8,O=C(O)c1ccccc1C1CCN(C2CCN(c3ccccc3)CC2)C1 (stereo unspecified),38.67%
9,CN1CC(=O)N(c2cnn(C)c2)CC12CCN(Cc1nccn1C)C2 (stereo unspecified),8.65%
10,CC(CC(=O)NS(=O)(=O)c1ccc2c(c1)OCCO2)c1ccc(F)cc1 (stereo unspecified),61.3%
11,CC(c1cccc(O)c1)N(C)S(N)(=O)=O (stereo unspecified),-21.47%
12,CNC(=O)C1(C)CN(c2nnc(C)c3ccccc23)CCO1 (stereo unspecified),31.39%
13,O=C(N[C@@H]1CN(Cc2ccco2)[C@@H]2CCCO[C@@H]21)c1cscn1,-2.81%
14,Cc1cc(NC(=O)C(C)N2CCN(c3nc(C)ns3)CC2)on1 (stereo unspecified),22.29%
15,Cc1ccc2cccc(Oc3nc(C)c(C(=O)O)s3)c2n1,27.11%
16,CCn1ncc2c1C(COCC1CC1)N(Cc1ccccn1)CC2 (stereo unspecified),1.74%
17,Cc1cc(C)n(CC2CCCN2CC(=O)Nc2nncs2)n1 (stereo unspecified),37.08%
18,O=C(NCc1ccncc1)C1CN(c2nc3ccccc3s2)CCN1 (stereo unspecified),11.67%
19,COc1ccc(-c2nnsc2C(=O)N2CCSCC2)cc1,-20.55%
20,Cc1nc[nH]c1CN(C)CC1CCCN(CCc2ccc(Cl)cc2)C1 (stereo unspecified),-9.17%
21,CCCSc1ccccc1NC(=O)N1CCN(C(=O)c2ccc[nH]2)CC1,65.76%
22,CC(C)c1ncc2c(n1)CN(CC(=O)Nc1ccncc1)CC2,-36.7%
23,O=C(Cc1c[nH]c2ccccc12)N1CCN(C(=O)c2ccoc2)CC1,54.49%
24,CCN(CC)c1ccc(C(=O)N2C[C@H]3CC[C@@H](C2)N(CCOC)C3)cc1,-34.04%

row,SMILES,INHIBITION
1,CCCS(=O)(=O)N1CCN(c2ccnc(N3CCCCC3)n2)CC1,5.38%
2,CN(C)c1ncccc1NC(=O)COC1CCCC1,35.13%
3,CN(Cc1ccccc1CN1CCCC1)C(=O)c1c(O)cccc1O,54.29%
4,Fc1cnc(N2CC3(CCN(Cc4ccsc4)C3)C2)nc1,34.48%
5,CC(C)Nc1cccc(CNC(=O)N2CCCC2)c1,-24.87%
6,Cc1cn(CC(=O)Nc2cc(C(C)C)nn2C)cn1,5.93%
7,COc1ccc2cc(C(=O)N3CCCC(n4ccnc4C)C3)[nH]c2c1 (stereo unspecified),-47.33%
8,CCN(Cc1cc(=O)n2cc(Br)ccc2n1)C1CC1,-15.9%
9,COCCNC(=O)NCCCOC1CCCc2ccccc21 (stereo unspecified),58.9%
10,Cc1nonc1CN(C)Cc1c[nH]nc1-c1ccc(F)cc1F,2.59%
11,CC1CCN(c2ccc(=O)n(CC(=O)N(C)Cc3ccccc3)n2)CC1,-7.56%
12,c1cc(CN2CCC(Cc3noc(C4CC4)n3)CC2)c2c(c1)OCO2,71.06%
13,CCCC(=O)N1CCC2(CC1)OCCO2,38.51%
14,COc1ccc(F)cc1C(=O)N1CC(c2ccncc2)C1,-26.81%
15,CCOc1cc(C(=O)N2CCCC(c3noc(C(C)C)n3)C2)ccn1 (stereo unspecified),64.16%
16,CC(=O)NCC1CCC2(CCN(c3ncc(C)cn3)CC2)O1 (stereo unspecified),58.03%
17,CCc1ccc(OCCn2cccn2)cc1,-3.72%
18,COC(=O)c1ccc(CNC(=O)Nc2ccc(=O)n(C)c2)cc1,-18.09%
19,CN(Cc1nnc(C2CC2)n1C)C1CCN(CCc2ccncc2)C1 (stereo unspecified),-0.45%
20,CN1CCC(N(C)CCC(=O)N2CCC(CCc3ccccc3)CC2)C1 (stereo unspecified),66.79%
21,NC(=O)CCNC(=O)C1(N2CCCCC2)Cc2ccccc2C1,14.19%
22,NS(=O)(=O)N1CCC(C(=O)Nc2cccc(OC(F)F)c2)CC1,50.98%
23,CN(Cc1ncc[nH]1)CC(c1cccs1)N1CCOCC1 (stereo unspecified),62.46%
24,O=C(CCc1ccccc1F)NS(=O)(=O)c1ccc2c(c1)OCCO2,7.71%

row,SMILES,INHIBITION
1,CC(C)c1nnc2sc(CC3CN(Cc4ccccc4)CCO3)nn12 (stereo unspecified),23.33%
2,O=C1CC2(CCN(S(=O)(=O)C3CC3)C2)CN1c1cncnc1 (stereo unspecified),34.34%
3,Cc1nc(CN(Cc2cccnc2)Cc2ccsc2)c[nH]1,2.76%
4,Cc1csc(N2CCN(C(=O)NCCNc3ncccn3)CC2)n1,-10.6%
5,Nc1nccc(C2CCN(CCO)C2)n1 (stereo unspecified),19.86%
6,CCc1nc(C2CCCN(C(=O)CCn3ccccc3=O)C2)no1 (stereo unspecified),54.92%
7,CCS(=O)(=O)CCN(CC1CCCO1)C1CCCC1 (stereo unspecified),-19.27%
8,CCOCC1CN(Cc2cnn(C)c2)Cc2ncn(C)c21 (stereo unspecified),-20.41%
9,CN(Cc1c(F)cccc1Cl)C(=O)c1cnn(CCN2CCOCC2)c1,-9.03%
10,Cc1nc(C2CCCN(C(=O)CCn3ccccc3=O)C2)no1 (stereo unspecified),47.23%
11,CCOc1cccc(NS(=O)(=O)c2cc(C)c(C(=O)O)s2)c1,40.85%
12,Cc1cc(F)ccc1N1CCC(N2C[C@@H](C)[C@@](C)(O)C2)CC1,67.28%
13,OCC(O)CN1CCc2onc(-c3ccc(C(F)(F)F)cc3)c2C1 (stereo unspecified),-83.25%
14,Cc1ccc(NC(=O)C2CSCN2C(=O)c2cnccn2)c(C)c1 (stereo unspecified),51.21%
15,c1ccc(CCN2CCN(c3ccc4nncn4n3)CC2)nc1,-59.79%
16,CCCNC(=O)NCc1nc(C)c(C)o1,22.34%
17,O=C(CSc1ccc(F)cc1F)NS(=O)(=O)c1ccc2c(c1)OCCO2,27.47%
18,Nc1nccc(N2CCNC(C(=O)NCc3ccccn3)C2)n1 (stereo unspecified),50.94%
19,CCS(=O)(=O)c1ccccc1C(=O)NCc1ccnc(N(C)C)c1,56.67%
20,O[C@]12CCNC[C@H]1CN(c1ccnc3ccccc13)CC2,16.35%
21,CC(=O)N1CCC(c2nccnc2-c2ccc(C(=O)O)cc2)CC1,51.57%
22,CCC[C@H]1CN(S(=O)(=O)c2ccc(-c3c(C)noc3C)s2)C[C@@H]1N,29.53%
23,CN1CCOC(CNCc2csc(C3CCCCC3)n2)C1 (stereo unspecified),16.84%
24,N[C@@H]1c2ccccc2C2(CCN(c3ncccc3C(F)(F)F)CC2)[C@H]1O,-7.99%

row,SMILES,INHIBITION
1,Cc1cccc(-c2ccc3nc(C4CCN(CC5CC5)CC4)nn3c2)c1,-48.77%
2,Cc1nn(C)c(C)c1CC(=O)NCC1(C(N)=O)CCOCC1,60.59%
3,CC(=O)Nc1nc(C(=O)NCc2ccc(N3CCOC(C)C3)nc2)cs1 (stereo unspecified),13.36%
4,CNC(=O)CN1CCOCC2(C1)CN(C(=O)C(C)C)CCO2 (stereo unspecified),-6.94%
5,O=C(c1c[nH]c(=O)[nH]1)N1CCc2ccccc21,-63.68%
6,CCn1ncc2c1NC(=O)C(C#N)C21CCCC1 (stereo unspecified),-12.09%
7,O=c1c2cn[nH]c2nc(SCCN2CCCC2)n1-c1ccccc1,-15.12%
8,COc1cc(NC(=O)c2cc(C)sc2C)c(C(=O)N(C)C)cc1OC,58.24%
9,Cc1cccc(N2CC3(CCN(c4nncs4)C3)CC2=O)c1 (stereo unspecified),5.77%
10,CCCn1nc2c(cc1=O)CN(Cc1nc(C)c(C)o1)CC2,44.43%
11,CCOCC(=O)Nc1cccc(Oc2ccccn2)c1,67.68%
12,O=C(CC1CCC1)N1CCCC(CO)(CC2CC2)C1 (stereo unspecified),-12.89%
13,N#Cc1c(-c2ccccc2)csc1N,30.76%
14,Cc1cc(C[C@@H]2COC[C@@H]2NC(=O)CN2CCCC2)on1,-56.02%
15,O=C(c1cccnc1)N1CCC2(CCN(C(=O)c3ccco3)CC2)C1,14.52%
16,CCOc1ccccc1NC(=O)CN(C)Cc1ccccc1Cl,55.73%
17,CCCOCCN1CCC2(CC1)CC(=O)N(Cc1cc(F)cc(F)c1)C2,7.13%
18,Cn1ncnc1CNc1ccc2c(c1)N(C(=O)OC(C)(C)C)CCC2,33.49%
19,CCN1CCC2(CC1)OCCN2C(=O)c1cc(Cl)c(OC)c(Cl)c1,19.62%
20,Cn1nc(C2CCN(CC(=O)NC3CC3)CC2)n(-c2ccccc2)c1=O,60.64%

# Source: ChEMBL document CHEMBL4513216, “Probing the Open Global Health Chemical Diversity Library for Multistage-Active Starting Points for Next-Generation Antimalarials” (ACS Infect Dis, 2020)
